Results from PubChem BioAssay AID1159580 (chemical genetic matrix, 2015).
The campaign covered roughly 5,500 compounds. About 2,000 (36%) were called active. Roughly 18% stayed inconclusive and do not appear here. No stated cut-off is given here; in the data, active means normalized growth mostly below about 0.91 (no sharp cut-off); inconclusive means no clear call, values can overlap the other calls; inactive means mostly above about 0.92. The list shows a part of the results.

Experiment: chemical genetic growth profiling, strain panel (AID 1159580);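 further: tested at 20 µM; growth read once vehicle control cultures reached saturation at 30 °C; 1 = growth at the plate median or of vehicle wells; lower values mean less growth of the strain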
Conditions: S. cerevisiae deletion strains, growth OD

Measured: normalized growth

C[C@@H]1OC(O[C@H]2C(O[C@H]3CC[C@@]4(C)C(CC[C@]5(C)C4CC=C4C6CC(C)(C)CC[C@]6(C(=O)O)CC[C@]45C)[C@]3(C)CO)OC[C@H](O)[C@@H]2O)[C@H](O)[C@H](O)[C@H]1O (stereo not given in full)
active: locus YAL021C, strain ccr4, hits give low values 0.0607 | locus YAL026C, strain drs2, hits give low values 0.0592 | locus YAL030W, strain snc1, hits give low values 0.0552 | locus YBL061C, strain skt5, hits give low values 0.058 | locus YBR009C, strain hhf1, hits give low values 0.061 | locus YBR021W, strain FUR4, hits give low values 0.267 | locus YBR023C, strain chs3, hits give low values 0.0603 | locus YBR171W, strain sec66, hits give low values 0.0767 | locus YBR229C, strain ROT2, hits give low values 0.32 | locus YBR231C, strain swc5, hits give low values 0.0595 | locus YBR279W, strain paf1, hits give low values 0.0577 | locus YCL011C, strain gbp2, hits give low values 0.0544 | locus YCL016C, strain dcc1, hits give low values 0.0589 | locus YCL029C, strain bik1, hits give low values 0.0636 | locus YCL061C, strain MRC1, hits give low values 0.0604 | locus YCL069W, strain vba3, hits give low values 0.0603 | locus YCR088W, strain abp1, hits give low values 0.059 | locus YDL005C, strain med2, hits give low values 0.0706 | locus YDL035C, strain GPR1, hits give low values 0.483 | locus YDL040C, strain nat1, hits give low values 0.0557 | locus YDL074C, strain BRE1, hits give low values 0.269 | locus YDL101C, strain DUN1, hits give low values 0.44 | locus YDL185W, strain tfp1, hits give low values 0.0554 | locus YDL192W, strain arf1, hits give low values 0.0745 | locus YDR001C, strain nth1, hits give low values 0.0586 | locus YDR069C, strain doa4, hits give low values 0.0606 | locus YDR101C, strain arx1, hits give low values 0.0695 | locus YDR137W, strain rgp1, hits give low values 0.0801 | locus YDR159W, strain sac3, hits give low values 0.0844 | locus YDR162C, strain NBP2, hits give low values 0.299 | locus YDR195W, strain ref2 0.105 | locus YDR297W, strain sur2, hits give low values 0.0548 | locus YDR318W, strain mcm21, hits give low values 0.0705 | locus YDR334W, strain swr1, hits give low values 0.0629 | locus YDR335W, strain msn5, hits give low values 0.0601 | locus YDR388W, hits give low values 0.0545 | locus YDR392W, strain spt3, hits give low values 0.0915 | locus YDR502C, strain sam2, hits give low values 0.0793 | locus YEL003W, strain gim4, hits give low values 0.0528 | locus YEL037C, strain rad23, hits give low values 0.0576 | locus YEL061C, strain CIN8 (second series), hits give low values 0.0604 | locus YEL061C, strain CIN8, hits give low values 0.447 | locus YER015W, strain faa2, hits give low values 0.059 | locus YER016W, strain bim1, hits give low values 0.059 | locus YER110C, hits give low values 0.0996 | locus YER111C, strain swi4, hits give low values 0.0703 | locus YER155C, strain BEM2 (second series), hits give low values 0.0853 | locus YER155C, strain BEM2, hits give low values 0.124 | locus YER167W, strain BCK2, hits give low values 0.24 | locus YFR010W, strain ubp6, hits give low values 0.0632 | locus YGL078C, strain dbp3, hits give low values 0.056 | locus YGL086W, strain mad1, hits give low values 0.0905 | locus YGL167C, strain pmr1, hits give low values 0.0718 | locus YGL173C, strain kem1, hits give low values 0.0643 | locus YGL227W, strain vid30, hits give low values 0.0617 | locus YGL240W, strain doc1, hits give low values 0.0707 | locus YGL248W, strain PDE1, hits give low values 0.422 | locus YGL253W, strain hxk2, hits give low values 0.053 | locus YGR078C, strain PAC10, hits give low values 0.325 | locus YGR135W, strain pre9, hits give low values 0.136 | locus YGR252W, strain gcn5, hits give low values 0.157 | locus YHR013C, strain ard1, hits give low values 0.114 | locus YHR027C, strain rpn1, hits give low values 0.0611 | locus YHR030C, strain SLT2, hits give low values 0.103 | locus YHR079C, strain IRE1 (second series), hits give low values 0.0576 | locus YHR094C, strain hxt1, hits give low values 0.0605 | locus YHR129C, strain ARP1, hits give low values 0.202 | locus YHR142W, strain chs7, hits give low values 0.0688 | locus YHR200W, strain rpn10, hits give low values 0.0676 | locus YIL066C, strain RNR3, hits give low values 0.457 | locus YIL073C, strain SPO22, hits give low values 0.285 | locus YIL125W, strain kgd1, hits give low values 0.0561 | locus YIR030C, strain dcg1, hits give low values 0.0652 | locus YJL092W, strain hpr5, hits give low values 0.0579 | locus YJL095W, strain BCK1 (second series), hits give low values 0.0567 | locus YJL095W, strain BCK1, hits give low values 0.143 | locus YJL115W, strain asf1, hits give low values 0.069 | locus YJL129C, strain trk1, hits give low values 0.0793 | locus YJL134W, strain LCB3, hits give low values 0.187 | locus YJL154C, strain vps35, hits give low values 0.0589 | locus YJL164C, strain tpk1, hits give low values 0.0589 | locus YJL166W, strain qcr8, hits give low values 0.0599 | locus YJL168C, strain set2, hits give low values 0.0664 | locus YJL187C, strain SWE1 (second series), hits give low values 0.48 | locus YJL187C, strain SWE1, hits give low values 0.0554 | locus YJR043C, strain POL32, hits give low values 0.42 | locus YKL009W, strain mrt4, hits give low values 0.0928 | locus YKL068W, hits give low values 0.0555 | locus YKL085W, strain MDH1 (second series), hits give low values 0.0602 | locus YKL085W, strain MDH1, hits give low values 0.0602 | locus YKL160W, strain elf1, hits give low values 0.0617 | locus YKR001C, strain vps1, hits give low values 0.0888 | locus YKR026C, strain gcn3, hits give low values 0.0618 | locus YKR091W, strain srl3, hits give low values 0.0568 | locus YLL001W, strain dnm1, hits give low values 0.0585 | locus YLL026W, hits give low values 0.0562 | locus YLL041C, strain sdh2, hits give low values 0.0555 | locus YLR027C, strain aat2, hits give low values 0.0549 | locus YLR039C, strain RIC1, hits give low values 0.135 | locus YLR058C, strain SHM2, hits give low values 0.414 | locus YLR102C, strain apc9, hits give low values 0.0668 | locus YLR221C, strain rsa3, hits give low values 0.0578 | locus YLR258W, strain gsy2, hits give low values 0.0581 | locus YLR262C, strain YPT6 (second series), hits give low values 0.0763 | locus YLR262C, strain YPT6, hits give low values 0.153 | locus YLR268W, strain sec22, hits give low values 0.0705 | locus YLR320W, strain mms22, hits give low values 0.0834 | locus YLR330W, strain CHS5, hits give low values 0.213 | locus YLR342W, strain FKS1 (second series), hits give low values 0.286 | locus YLR342W, strain FKS1, hits give low values 0.0611 | locus YLR357W, strain rsc2, hits give low values 0.11 | locus YLR370C, strain arc18, hits give low values 0.0593 | locus YLR371W, strain rom2, hits give low values 0.0622 | locus YLR384C, strain iki3, hits give low values 0.0588 | locus YLR418C, strain cdc73, hits give low values 0.114 | locus YML016C, strain PPZ1, hits give low values 0.214 | locus YML032C, strain rad52, hits give low values 0.0701 | locus YML120C, strain ndi1, hits give low values 0.0572 | locus YML124C, strain tub3, hits give low values 0.0681 | locus YMR058W, strain fet3, hits give low values 0.0577 | locus YMR078C, strain ctf18, hits give low values 0.0754 | locus YMR125W, strain sto1, hits give low values 0.0713 | locus YMR129W, hits give low values 0.0556 | locus YMR205C, strain PFK2, hits give low values 0.0864 | locus YMR223W, strain ubp8, hits give low values 0.0761 | locus YMR231W, strain pep5, hits give low values 0.0636 | locus YMR263W, strain SAP30, hits give low values 0.185 | locus YMR307W, strain GAS1, hits give low values 0.117 | locus YNL067W, strain RPL9B, hits give low values 0.471 | locus YNL071W, strain lat1, hits give low values 0.0594 | locus YNL128W, strain TEP1, hits give low values 0.401 | locus YNL209W, strain ssb2, hits give low values 0.0578 | locus YNL233W, strain BNI4, hits give low values 0.167 | locus YNL248C, strain rpa49, hits give low values 0.0674 | locus YNL250W, strain rad50, hits give low values 0.0622 | locus YNL271C, strain bni1, hits give low values 0.058 | locus YNL298W, strain CLA4, hits give low values 0.0574 | locus YNL307C, strain MCK1, hits give low values 0.0651 | locus YNL322C, strain KRE1 (second series), hits give low values 0.0635 | locus YNR049C, strain mso1, hits give low values 0.0575 | locus YNR052C, strain pop2, hits give low values 0.0612 | locus YOL147C, strain pex11, hits give low values 0.0641 | locus YOR001W, strain rrp6, hits give low values 0.0642 | locus YOR061W, strain CKA2, hits give low values 0.723 | locus YOR069W, strain VPS5, hits give low values 0.193 | locus YOR070C, strain gyp1, hits give low values 0.0577 | locus YOR080W, strain dia2, hits give low values 0.0631 | locus YOR083W, strain WHI5, hits give low values 0.0595 | locus YOR106W, strain vam3, hits give low values 0.0596 | locus YOR136W, strain idh2, hits give low values 0.0808 | locus YOR144C, strain elg1, hits give low values 0.0575 | locus YOR184W, strain ser1, hits give low values 0.0762 | locus YOR265W, strain rbl2, hits give low values 0.0556 | locus YOR270C, strain vph1, hits give low values 0.0934 | locus YOR290C, strain snf2, hits give low values 0.0761 | locus YOR316C, strain cot1, hits give low values 0.0649 | locus YPL051W, strain arl3, hits give low values 0.0588 | locus YPL078C, strain atp4, hits give low values 0.0628 | locus YPL106C, strain sse1, hits give low values 0.0896 | locus YPL240C, strain hsp82, hits give low values 0.0548 | locus YPR119W, strain clb2, hits give low values 0.0662 | locus YPR141C, strain kar3, hits give low values 0.0612 | locus YPR163C, strain tif3, hits give low values 0.0699 | locus YPR167C, strain met16, hits give low values 0.0649 | strain wtn01, hits give low values 0.0783
